We go through 14 molecules from PubChem BioAssay (NCI).

The panel holds about 83,000 compounds, 20% with a hit somewhere; the sample as a whole holds those more often.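 Assay: single dose, 48 h. Readout: percent growth (0 = no net growth; negative = cell death). Active: <10.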 Values without a mark were called inactive. The source made the active and inactive calls.

Some test systems named below: EKVX NSCLC; SN12C renal; UO-31 renal; TK-10 renal; ACHN renal; CAKI-1 renal; A498 renal; CCRF-CEM leukemia; MOLT-4 leukemia; SR leukemia.
What all share (assay): NCI-60 one-dose screen, 48 h (100 = growth as untreated, 0 = no growth, -100 = all killed)
Conditions in all cases: 10 µM unless noted

In the case of `CCOc1ccccc1C(=O)OCC(=O)Nc1cccc(S(=O)(=O)N(C)C)c1`, the growth in the test on EKVX NSCLC is 104%; in the test with SN12C renal, 103%; with UO-31 renal, 79%; in the test on TK-10 renal it was 169%; in the test on ACHN renal, 121%; in the test with CAKI-1 renal, 95.2%. Besides, the growth in the test on A498 renal is 118%; in the test with CCRF-CEM leukemia it was 169%; in the test with MOLT-4 leukemia, 105%; in the test with SR leukemia it was 105%.

As for `Cc1cc(C(=O)O)c(C)cc1C(=O)O`, the growth in the test with EKVX NSCLC is 122%; in the test with SN12C renal, 106%; in the test on UO-31 renal it was 73.5%; with TK-10 renal, 115%; in the test with ACHN renal it was 112%; in the test with CAKI-1 renal, 102%. Besides, the growth in the test on A498 renal is 103%; in the test on CCRF-CEM leukemia, 101%; in the test with MOLT-4 leukemia it was 87.7%; in the test with SR leukemia, 105%.

Take `Cc1cc(NC(=O)Nc2cc(Cl)ccc2C)no1`: the growth in the test on EKVX NSCLC is 87%; in the test with SN12C renal, 109%; in the test with UO-31 renal, 96.2%; with TK-10 renal, 231%; with ACHN renal it was 103%; with CAKI-1 renal, 96.1%. Besides, the growth in the test on A498 renal is 133%; in the test with CCRF-CEM leukemia, 109%; in the test on MOLT-4 leukemia, 97.5%; in the test with SR leukemia, 59.4%.

Turning to `N#Cc1c(N)[nH]c(S)c1C#N`, the growth is 101% with EKVX NSCLC; 108% in the test with SN12C renal; 88.2% in the test with UO-31 renal; 111% with TK-10 renal; 93.6% with ACHN renal; 98.5% in the test with CAKI-1 renal. For the same molecule, the growth with A498 renal is 76.2%; in the test on CCRF-CEM leukemia, 102%; in the test with MOLT-4 leukemia it was 108%; with SR leukemia, 97.8%.

As to `Nc1nc(SCc2ccccc2Cl)c(-c2ccccc2)c(SCc2ccccc2Cl)n1`, the growth in the test with EKVX NSCLC is 97.3%; in the test with SN12C renal, 104%; in the test on UO-31 renal, 69.9%; in the test with TK-10 renal, 97.7%; with ACHN renal, 91.4%; in the test on CAKI-1 renal it was 79.6%. Besides, the growth with A498 renal was 67.6%; with CCRF-CEM leukemia it was 78.4%; in the test on MOLT-4 leukemia, 90.9%; in the test with SR leukemia, 96.3%.

Regarding `C=CCOc1ccc2c(c1)CC[C@@H]1[C@@H]2CC[C@@]2(C)[C@H]1CC[C@]2(C)O`, the growth in the test with EKVX NSCLC is 82%; in the test on SN12C renal, 96.7%; with UO-31 renal it was 92.6%; in the test on TK-10 renal, 56.7%; in the test with ACHN renal, 85.8%; in the test on CAKI-1 renal, 75.4%. Further, the growth in the test on A498 renal is 90.5%; in the test with CCRF-CEM leukemia, 70.7%; in the test with MOLT-4 leukemia, 72.5%; in the test on SR leukemia it was 58%.

For `O=c1ccn(C2OC(CO)C(O)C2F)c(=O)[nH]1` (stereo not given), the growth in the test on EKVX NSCLC is 102%; in the test with SN12C renal, 102%; in the test on UO-31 renal it was 101%; with TK-10 renal it was 124%; in the test on ACHN renal it was 107%; with CAKI-1 renal it was 107%. For the same molecule, the growth with A498 renal was 110%; in the test with CCRF-CEM leukemia, 119%; in the test on MOLT-4 leukemia, 168%; with SR leukemia, 111%.

For the molecule `c1ccc(Nc2nnc(-c3cc(-c4cccnc4)n(-c4ccccc4)n3)s2)cc1`, the growth in the test with EKVX NSCLC is 83%; in the test on SN12C renal it was 87.7%; in the test with UO-31 renal, 56.9%; with TK-10 renal it was 88.6%; in the test with ACHN renal, 81.7%; in the test on CAKI-1 renal it was 46.4%. The growth is 74.4% in the test with A498 renal, 72.6% with CCRF-CEM leukemia, 56.5% with MOLT-4 leukemia and 67.1% with SR leukemia.

For the molecule `Cc1cc(CC(=O)O)n(C)c1C(=O)c1ccc(Cl)cc1`, the growth in the test with EKVX NSCLC is 102%; in the test on SN12C renal, 109%; with UO-31 renal, 104%; in the test on TK-10 renal it was 108%; with ACHN renal, 101%; in the test with CAKI-1 renal it was 96%. The growth with A498 renal was 123%; in the test with CCRF-CEM leukemia it was 95.6%; in the test on MOLT-4 leukemia, 98.3%; in the test on SR leukemia, 107%.

As to `Cc1[nH]n(C(N)=S)c(=O)c1N=Nc1ccc(F)c(Cl)c1`, the growth with EKVX NSCLC was 96.6%; with SN12C renal, 95.8%; in the test with UO-31 renal it was 73.9%; with TK-10 renal it was 125%; in the test with ACHN renal, 104%; in the test on CAKI-1 renal it was 103%. The growth was 128% in the test with A498 renal, -8.05% (active) in the test on CCRF-CEM leukemia, 76.9% in the test on MOLT-4 leukemia and 80.2% in the test with SR leukemia.

As for `Nc1ccc(S(=O)(=O)Nc2ncccn2)cc1`, the growth in the test with EKVX NSCLC is 103%; with SN12C renal, 103%; in the test with UO-31 renal, 94.5%; with TK-10 renal it was 114%; in the test with ACHN renal, 98.6%; with CAKI-1 renal it was 103%. The growth in the test on A498 renal was 113%; with CCRF-CEM leukemia, 101%; in the test with MOLT-4 leukemia it was 106%; in the test on SR leukemia, 103%.

In the case of `COc1cc(Oc2cc(-c3cccnc3)ccc2NC(=O)Nc2ccc(F)cc2F)cc(OC)c1OC`, the growth with EKVX NSCLC is 90.4%; with SN12C renal, 102%; with UO-31 renal it was 76.8%; in the test on TK-10 renal it was 116%; with ACHN renal, 121%; in the test with CAKI-1 renal, 94.3%. In addition, the growth is 89.9% in the test on A498 renal, 97.3% in the test with CCRF-CEM leukemia, 84.9% in the test with MOLT-4 leukemia and 97.4% in the test on SR leukemia.

Take `CN(C)c1ccc(/C=C(\C#N)c2nc3ccccc3c(=O)[nH]2)cc1`: the growth with EKVX NSCLC is 92%; in the test with SN12C renal, 90.8%; with UO-31 renal it was 35.7%; in the test with TK-10 renal it was 101%; with ACHN renal it was 96.1%; with CAKI-1 renal, 98%. For the same molecule, the growth was 90.7% with A498 renal, 107% with CCRF-CEM leukemia, 118% in the test with MOLT-4 leukemia and 154% in the test with SR leukemia.

Take `Oc1ccc(Cc2ccc(O)c(C3CC(c4ccc(Cl)cc4)=NN3)c2)cc1C1CC(c2ccc(Cl)cc2)=NN1` (stereo not given): the growth in the test with EKVX NSCLC is -6.4% (active); in the test with SN12C renal, 24.9%; with UO-31 renal it was -22.4% (active); with TK-10 renal, 21%; in the test on ACHN renal, 16.5%; in the test on CAKI-1 renal it was -49.4% (active). The growth in the test with A498 renal is 33.8%; in the test on CCRF-CEM leukemia it was 8.95% (active); in the test on MOLT-4 leukemia it was -5.34% (active); in the test with SR leukemia it was 3.43% (active).
